PfHsp40 rescue: compounds rescuing yeast from Plasmodium falciparum HSP40 toxicity. growth rescue, % at 12.5 µM. hit rate 0.68% among 340,000. AID 504582. S. cerevisiae expressing PfHsp40, growth rescue, ATP luminescence; in the data active means growth rescue above about 28%, passing the limit was not always enough; inconclusive means no clear call, values can overlap the other calls;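 further: yeast W303a lacking pdr1 and pdr3 grown in galactose medium; growth measured after three days at 30 °C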
RN4220 kill: S. aureus RN4220 growth inhibition. OD600, 16 h. hit rate 0.33% among 330,000. inhibition, % (concentration not given with the values). AID 1259311; in the data active means inhibition above about 85%
Mtb hypoxia inh: inhibitors of hypoxia-regulated fluorescent reporter in Mycobacterium tuberculosis | M. tuberculosis hypoxia-regulated fluorescent reporter, fluorescence | fluorescence inhibition, % (no concentration beside the values) | hit rate 0.1% among 300,000; in the data active means fluorescence inhibition mostly above about 23%, no sharp cut-off; inactive means mostly below about 17%
CCHFV vOTU inh: blocks the CCHF virus ovarian tumor domain protease | CCHFV vOTU protease, Pep-AMC fluorescence | inhibition, % at 11.5 µM | hit rate 0.55% among 370,000; in the data active means inhibition above about 30%
Sa ugtP lethal: compounds lethal to S. aureus RN4220 ugtP deletion mutant | OD600 growth, 16 h | growth inhibition, % (concentration not given with the values) | hit rate 0.54% among 330,000; in the data active means growth inhibition above about 68%
Vc quorum ag: inducers of Vibrio cholerae quorum light production without autoinducers | V. cholerae BH1578 lux reporter, luminescence, 6 h | activation, % at 18.7 µM | hit rate 0.16% among 350,000 | AID 588436; in the data active means activation mostly above about 9.7%, no sharp cut-off; inconclusive means no clear call, values can overlap the other calls; inactive means mostly below about 3.7%
Of the large screens only hits and unclear results are named; the others gave an inactive call. An excerpt weighted towards active compounds, which were near 1.7% of everything screened.

CCn1c(C)cc(/C=C2\NC(=O)N(CC(=O)Nc3cccc(C)c3)C2=O)c1C	none
Cc1ccc(S(=O)(=O)N2CCOCC2)cc1C(=O)OCC(=O)NCc1ccccc1	none
CCOc1ccc(-c2c(C(=O)NN=Cc3c[nH]c4ccccc34)nnn2-c2nonc2N)cc1	none (no result: PfHsp40 rescue, CCHFV vOTU inh, Vc quorum ag)
Oc1[nH]c2ccc(Br)cc2c1N=NC(=S)N1CCOCC1	Mtb hypoxia inh 39
Cc1onc(-c2c(Cl)cccc2Cl)c1C(=O)N[C@@H]1C(=O)N2[C@@H]1SC(C)(C)[C@@H]2C(=O)O	none
CC(C)CC(=O)NC(=S)Nc1ccc(S(=O)(=O)N2CCN(C)CC2)cc1	Sa ugtP lethal 85.9
Clc1ccc(/C=C/c2nc3ccccc3[nH]2)c(Cl)c1	Sa ugtP lethal 92
COC(=O)C1=C(C)N(C)C(=O)NC1c1cc2c(cc1[N+](=O)[O-])OCO2 (stereo not given)	PfHsp40 rescue 35 (no result: Vc quorum ag)
COc1ccc(/C=C/C(=O)c2c(O)ccc3c(C)cc(=O)oc23)cc1	Sa ugtP lethal 89
COc1ccc(/C=C\C(=O)c2c(O)ccc3c(C)cc(=O)oc23)cc1	Sa ugtP lethal 87 (no result: Mtb hypoxia inh)
Cn1cnc([N+](=O)[O-])c1S(=O)(=O)Oc1cccc2ccccc12	PfHsp40 rescue inconclusive, Sa ugtP lethal 91 (not shown: Mtb hypoxia inh)
CC(=NNc1cccc(Cl)c1)c1ccncc1	none (no result: PfHsp40 rescue, CCHFV vOTU inh, Vc quorum ag)
CC(CN1CCOCC1)OC(=O)c1cccc(Br)c1 (stereo not given)	none (no result: Mtb hypoxia inh)
COCCCNC(=O)C(=O)NN=Cc1ccc(OCC(=O)Nc2cccc(Cl)c2C)c(OC)c1	none (no result: PfHsp40 rescue, CCHFV vOTU inh, Vc quorum ag)
CC(=NNC(=S)N1CC2CCC(CC2)C1)c1ccncn1	PfHsp40 rescue 97.8 (no result: RN4220 kill, Mtb hypoxia inh, Sa ugtP lethal)
CN1CCN(C(c2ccccn2)c2cc(Cl)c3cccnc3c2O)CC1 (stereo not given)	PfHsp40 rescue 401
CC(CC(=O)Nc1cccc(C(F)(F)F)c1)=NNC(=O)C(=O)NCCO	none (no result: PfHsp40 rescue, CCHFV vOTU inh, Vc quorum ag)
COc1cc(C(=O)Nc2nc(-c3cccs3)cs2)cc(OC)c1OC	PfHsp40 rescue 41.2
COc1ccc(C(C)=NNC(=O)Cc2ccc(Cl)cc2)cc1	none (no result: PfHsp40 rescue, CCHFV vOTU inh, Vc quorum ag)
N#Cc1ccc(C23CC4(C2)C(CN(CC2CCCCC2)C4c2ccccc2)C3c2ccccc2)cc1 (stereo not given)	none (no result: PfHsp40 rescue, CCHFV vOTU inh, Vc quorum ag)
CC1=C(C(=O)N2CCOCC2)CC(CC(=O)NCCN2CCOCC2)C(=O)N1Cc1ccc(F)cc1 (stereo not given)	none (no result: PfHsp40 rescue, RN4220 kill, Mtb hypoxia inh, Sa ugtP lethal)
CCOC(=O)c1c(NC(=O)C(=O)NN=Cc2ccccc2O)sc2c1CCCCC2	none (no result: PfHsp40 rescue, CCHFV vOTU inh, Vc quorum ag)
COC(=O)c1ccc(NC(C(=O)OC)C(C)C)c([N+](=O)[O-])c1 (stereo not given)	PfHsp40 rescue 50.1 (no result: RN4220 kill, Mtb hypoxia inh, Sa ugtP lethal)
O=C(O)c1ccc2[nH]c3c(c2c1)CCCC3	PfHsp40 rescue 34.6
Cc1ccc(-c2ccc(C=NNC(=O)CN3CCOCC3)o2)cc1[N+](=O)[O-]	none (no result: PfHsp40 rescue, CCHFV vOTU inh, Vc quorum ag)
COc1ccc(C2=CC(=O)CC(c3ccc(OC)c(OC)c3)C2)cc1 (stereo not given)	none (no result: PfHsp40 rescue, CCHFV vOTU inh, Vc quorum ag)
Fc1cccc(CCN2C(=S)NCC2CC2CCCCC2)c1 (stereo not given)	none (no result: PfHsp40 rescue, CCHFV vOTU inh, Vc quorum ag)
O=C(C(=O)N1CCC(CNS(=O)(=O)c2cc(C(F)(F)F)cc(C(F)(F)F)c2)CC1)c1cc2ccccc2o1	none (no result: PfHsp40 rescue, RN4220 kill, Mtb hypoxia inh, Sa ugtP lethal, Vc quorum ag)
O=C(Cc1ccc(F)cc1)NN=Cc1ccc(-c2ccc(Cl)c(C(=O)O)c2)o1	none (no result: PfHsp40 rescue, CCHFV vOTU inh, Vc quorum ag)
CCOc1ccc(NC(=S)NNC(=O)CC(C)O)cc1 (stereo not given)	none
COc1ccc(/C(O)=C2/C(=O)C(=O)N(CCCN(C)C)C2c2cccc(Cl)c2)cc1OC (stereo not given)	CCHFV vOTU inh 34
CCNc1ccc(C(=O)OCC)cc1NC(=O)c1cc(S(=O)(=O)N2CCOCC2)ccc1C	PfHsp40 rescue 113
O=C1C(Cc2ccccc2)Nc2ncnc(N3CCN(c4ccccc4)CC3)c2N1Cc1ccccc1 (stereo not given)	none
O=C(CSc1nnc(-c2ccc3c(c2)OCO3)o1)Nc1ncc(C(F)(F)F)cc1Cl	Sa ugtP lethal 96.6
CCOC(=O)CN1C(=O)N[C@@H](c2cccc(F)c2)C(C(=O)OC)=C1C	PfHsp40 rescue 40 (no result: RN4220 kill, Mtb hypoxia inh, Sa ugtP lethal)
CCc1ccc(NP(=O)(Oc2ccccc2F)Oc2ccccc2F)cc1	PfHsp40 rescue 42.6
C=CCc1ccc2c(c1)OCO2	none (no result: PfHsp40 rescue, RN4220 kill, Mtb hypoxia inh, Sa ugtP lethal, Vc quorum ag)
Cc1ccc(C(c2cc(Cl)c3cccnc3c2O)N2CCN(C)CC2)cc1 (stereo not given)	PfHsp40 rescue 61 (no result: RN4220 kill, Mtb hypoxia inh, CCHFV vOTU inh, Sa ugtP lethal)
CCOC(=O)C1C2COc3ccc(Cl)cc3C2N2C(=O)c3ccc(F)cc3NC(=O)[C@@]12C (stereo not given in full)	none (no result: PfHsp40 rescue, CCHFV vOTU inh, Vc quorum ag)
Cc1ccc(S(=O)(=O)N2CCOCC2)cc1NC(=O)C(c1ccc(Cl)cc1)C(C)C (stereo not given)	RN4220 kill 89, Sa ugtP lethal 91 (no result: PfHsp40 rescue)

Source: PubChem
